The nature of the assay: NCI Yeast Anticancer Drug Screen. Data for the cln2 rad14 strain (AID 165).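 Also: 0% = growth equal to vehicle treated cultures.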 The following applies: S. cerevisiae cln2 rad14 strain, hits give high values. As for the experimental part:
Growth inhibition of yeast strains with defined genetic alterations is measured as a screen for potential anti-cancer activity. Selected strains with alterations in DNA damage repair or cell cycle control were exposed to compounds and growth inhibition was measured relative to vehicle treated controls. The strain used in this assay is cln2 rad14

[1] abbreviates: at 5.0 µM (retest, dose inferred, filed as 0.5).
[2] abbreviates: at 50.0 µM (retest, dose inferred, filed as 5.0).

Among the data in PubChem BioAssay (NCI) are growth inhibition values, retold here.

About 79,000 compounds went through this panel and 15% of them were active in at least one assay; those are over-represented in the sample as a whole. Calls of active or inactive are those of the source. Rule as the data show it: active = growth inhibition above about 70%; inactive = the rest.

As to `COc1ccc(C2CN(C(=O)c3ccccc3)N=C(c3ccccc3)O2)cc1` (configuration not stated), the growth inhibition under setting [1] is -5% (inactive), the growth inhibition under setting [2] is -8% (inactive) and the growth inhibition (at 50.0 µM) is 90.2% (active).
The corresponding values for `CCCCN(CCCC)CCCC(O)c1c2ccc(Cl)cc2nc2ccc(OC)cc12` (configuration not stated) are -3% (inactive), 0% (inactive) and 25.6% (inactive).
The corresponding values for `O=C1C(Br)=C(Sc2ccc([N+](=O)[O-])cc2)C(=O)c2ccccc21` are 11% (inactive), 91% (active) and 84.2% (active).
Turning to `Nc1c(/C=C/c2cc3ccc(C4=NCCN4)cc3[nH]2)[nH]c2cc(C3=NCCN3)ccc12`, the growth inhibition runs as follows: under setting [1], 47% (inactive); under setting [2], 94% (active); (at 50.0 µM) 89.5% (active).
The like results for `O=P(O)(O)Oc1c(O)c2ccccc2c2ccccc12` were, in that order, 5% (inactive), 97% (active) and 97% (active).
The corresponding values for `CCOC(CCl)Oc1c(C(C)C)cc(C(C)C)c(Cl)c1C` (configuration not stated) are 4% (inactive), 26% (inactive) and 96.7% (active).
The like results for `Cc1cc(C)cc([C@H](C)N=Cc2cc(Br)ccc2O)c1` were, in that order, -4% (inactive), 96% (active) and 86.3% (active).
As to `O=CC1(c2ccc(Cl)cc2)NC(=O)NC1=O` (configuration not stated), the growth inhibition is 3% (inactive) under setting [1], -14% (inactive) under setting [2] and 83% (active) (at 50.0 µM).
As to `CC(=O)Oc1ccc(-c2ccc(Br)cc2)cc1`, the growth inhibition reads like this: under setting [1], -11% (inactive); under setting [2], 93% (active); (at 50.0 µM) 97.8% (active).
The like results for `CN(C)c1ccc(/C=C(\NC(=O)c2ccccc2)c2nc3ccccc3s2)cc1` were, in that order, 17% (inactive), 95% (active) and 97.3% (active).
The like results for `CC12C(=O)N(CC(=O)O)C(=O)C1(C)C1c3ccccc3C2c2ccc3ccccc3c21` (configuration not stated) were, in that order, -8% (inactive), 99% (active) and 99% (active).
The like results for `CC(C)(C)C1=CC(N2CCCCC2)(C(C)(C)C)C=C(C(C)(C)C)C1=O` were, in that order, -3% (inactive), 30% (inactive) and 65.3% (inactive).
As to `O=C(O)CCC(O)=C1S(=O)(=O)OCCOS1(=O)=O`, the growth inhibition runs as follows: under setting [1], -42% (inactive); under setting [2], -30% (inactive); (at 50.0 µM) 47.7% (inactive).
The corresponding values for `CC1(C)OC(=O)C(=NNc2ccccc2[N+](=O)[O-])C(=O)O1` are -2% (inactive), 12% (inactive) and 29.4% (inactive).
